# Test results taken from the supplement of paper PMC7669877.
# ± gives the uncertainty stated by the source.
# Test system: Candidatus Liberibacter solanacearum in potato hairy roots
# Assay: relative CLso titer (% of untreated control); higher = less inhibition of bacterial titer
# Conditions: 10 µM; 72 h
# Procedure: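 Primary screen of ~220 Spectrum collection (MicroSource) compounds at 10 µM (0.1% DMSO) on Candidatus Liberibacter solanacearum-infected potato hairy roots in multi-well plates (Gamborg B-5 medium, vacuum infiltrated, 21 °C, dark, 72 h). CLso titer was measured by qPCR of 16S rDNA normalised to potato RPL2 (2^-ddCq), pairwise-standardised against untreated controls, averaged over two biological replicates and expressed as % of untreated.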
row,Structure (SMILES),relative CLso titer [%]
1,COc1cc(NS(=O)(=O)c2ccc(N)cc2)ncn1,60.3 ± 11
2,C=C1c2cccc(O)c2C(=O)C2=C(O)[C@]3(O)C(=O)C(C(N)=O)=C(O)[C@@H](N(C)C)[C@@H]3[C@@H](O)[C@H]12,79.1 ± 26
3,Oc1c(Cl)cc(Cl)cc1Sc1cc(Cl)cc(Cl)c1O,55.8 ± 6.5
4,C[C@@H](O[C@H]1OCCN(Cc2n[nH]c(=O)[nH]2)[C@H]1c1ccc(F)cc1)c1cc(C(F)(F)F)cc(C(F)(F)F)c1,117 ± 51
5,CCCCOc1ccc(OCCCN2CCOCC2)cc1,106 ± 37
6,CCCC(C(=O)OCCN(CC)CC)(c1ccccc1)c1ccccc1,112 ± 16
7,C[C@H](CCC(=O)O)[C@H]1CC[C@H]2[C@@H]3C(=O)C[C@@H]4CC(=O)CC[C@]4(C)[C@H]3CC(=O)[C@]12C,212 ± 78
8,CC1=C(C(=O)O)N2C(=O)[C@@H](NC(=O)[C@H](N)c3ccc(O)cc3)[C@H]2SC1,49.7 ± 6.2
9,CCOc1ccc(Cc2cc([C@@H]3O[C@H](CO)[C@@H](O)[C@H](O)[C@H]3O)ccc2Cl)cc1,99 ± 3
10,C[C@]12CC[C@@H]3c4ccc(O)cc4CC[C@H]3[C@@H]1CC[C@@H]2O,126 ± 25
11,CC(=O)OCC(=O)[C@H]1CC[C@H]2[C@@H]3CCC4=CC(=O)CC[C@]4(C)[C@H]3CC[C@]12C,104 ± 18
12,Nc1ccc(S(=O)(=O)Nc2ccc(Cl)nn2)cc1,52.4 ± 4.8
13,CN(C)/N=N/c1[nH]cnc1C(N)=O,84.5 ± 19
14,Clc1ccc(COC(Cn2ccnc2)c2ccc(Cl)cc2Cl)cc1 (stereo not given),101 ± 35
15,CC1(C)OC(=O)C(OCC2CC2)=C1c1ccc(S(C)(=O)=O)cc1,53.8 ± 6.5
16,CC(C(=O)O)c1cccc(C(=O)c2ccccc2)c1 (stereo not given),132 ± 34
17,CCN(CCCCOC(=O)c1ccc(OC)c(OC)c1)C(C)Cc1ccc(OC)cc1 (stereo not given),94.6 ± 34
18,CCCOc1cc(N)ccc1C(=O)OCCN(CC)CC,102 ± 10
19,CCC1(C)CC(=O)NC1=O (stereo not given),119.65 ± 0.011
20,CC(=O)OCC1=C(C(=O)O)N2C(=O)[C@@H](NC(=O)CSc3ccncc3)[C@H]2SC1,70.6 ± 0.88

row,Structure (SMILES),relative CLso titer [%]
1,Nc1ccc(S(=O)(=O)Nc2cnc3ccccc3n2)cc1,80.23 ± 0.64
2,C[C@@](Cc1ccc(O)c(O)c1)(NN)C(=O)O,138.8 ± 1.3
3,COC1=CC(=O)C[C@@H](C)[C@]12Oc1c(Cl)c(OC)cc(OC)c1C2=O,67.3 ± 13
4,CN(C)CCOC(c1ccccc1)c1ccccc1,55.8 ± 26
5,CO[C@@]1(NC(=O)Cc2cccs2)C(=O)N2C(C(=O)O)=C(COC(N)=O)CS[C@@H]21,130 ± 27
6,CC1(C)S[C@@H]2[C@H](NC(=O)C(C(=O)O)c3ccccc3)C(=O)N2[C@H]1C(=O)O (stereo not given in full),43.3 ± 14
7,CCN1CCCC(OC(=O)C(c2ccccc2)c2ccccc2)C1 (stereo not given),188 ± 36
8,C[C@H]1O[C@@H](O[C@H]2[C@@H](O)C[C@H](O[C@H]3[C@@H](O)C[C@H](O[C@H]4CC[C@@]5(C)[C@H](CC[C@@H]6[C@@H]5C[C@@H](O)[C@]5(C)[C@@H](C7=CC(=O)OC7)CC[C@]65O)C4)O[C@@H]3C)O[C@@H]2C)C[C@H](O)[C@@H]1O,86.7 ± 7.9
9,O=C(O)CCC(=O)Nc1ccc(S(=O)(=O)Nc2nccs2)cc1,100 ± 28
10,CN(C)c1cnccn1,120 ± 27
11,Oc1ncnc2[nH]ncc12,82.5 ± 30
12,CC(C)CCCC(C)N (stereo not given),93.3 ± 14
13,CO[C@@]12[C@H](COC(N)=O)C3=C(C(=O)C(C)=C(N)C3=O)N1C[C@@H]1N[C@@H]12,85 ± 10
14,C[n+]1cc2c3c(ccc2c2ccc4cc5c(cc4c21)OCO5)OCO3,86.7 ± 34
15,COc1ccc(O)cc1,173 ± 58
16,CN(C)[C@@H]1C(O)=C(C(N)=O)C(=O)[C@@]2(O)C(O)=C3C(=O)c4c(O)ccc(Cl)c4[C@@H](O)[C@H]3C[C@@H]12,173 ± 42
17,CC1(C)O[C@@H]2C[C@H]3[C@@H]4C[C@H](F)C5=CC(=O)C=C[C@]5(C)[C@H]4[C@@H](O)C[C@]3(C)[C@]2(C(=O)CO)O1,99.4 ± 17
18,CCOC(=O)[C@H](CCc1ccccc1)N[C@@H](C)C(=O)N(CC(=O)O)C1Cc2ccccc2C1,90.7 ± 30
19,OCCN(CCO)c1nc(N2CCCCC2)c2nc(N(CCO)CCO)nc(N3CCCCC3)c2n1,107 ± 26
20,Clc1cccc(Cl)c1NC1=NCCN1,55.5 ± 4.1
